IL1B secr inh: qHTS for Inhibitors of Inflammasome Signaling: IL-1-beta AlphaLISA Primary Screen. THP-1 LPS/ATP IL-1B secretion, AlphaLISA, 16 h; stronger effect = lower value. activity change, % at 57.5 µM. 4.7% of 360,000 active. AID 743279, 2014; in the data active means activity change below about -50%; inconclusive means mostly about -30% to -49%
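THP-1 cells pretreated 1 hr with compounds (up to 57.5 uM final), then stimulated with LPS (250 ng/mL final) plus ATP (1.25 mM final); secreted IL-1B measured by AlphaLISA after 16 hr, decreased signal indicating inhibition.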
RORgamma inh: qHTS for inhibitors of ROR gamma transcriptional activity; Drosophila S2 Gal4-RORgamma UAS-luciferase reporter, 20 h; 5.4% of 310,000 active; Potency, µM (titrated, usually from 53.6 µM), inactives show top-dose activity change, negative = inhibition, most hits filed as inhibitors; further: potency means the concentration at half of the fitted maximal effect; nearly all actives have a fitted effect of over 60% in size
Target sequence (P51450 whole entry, looked up, the tested form may be a part): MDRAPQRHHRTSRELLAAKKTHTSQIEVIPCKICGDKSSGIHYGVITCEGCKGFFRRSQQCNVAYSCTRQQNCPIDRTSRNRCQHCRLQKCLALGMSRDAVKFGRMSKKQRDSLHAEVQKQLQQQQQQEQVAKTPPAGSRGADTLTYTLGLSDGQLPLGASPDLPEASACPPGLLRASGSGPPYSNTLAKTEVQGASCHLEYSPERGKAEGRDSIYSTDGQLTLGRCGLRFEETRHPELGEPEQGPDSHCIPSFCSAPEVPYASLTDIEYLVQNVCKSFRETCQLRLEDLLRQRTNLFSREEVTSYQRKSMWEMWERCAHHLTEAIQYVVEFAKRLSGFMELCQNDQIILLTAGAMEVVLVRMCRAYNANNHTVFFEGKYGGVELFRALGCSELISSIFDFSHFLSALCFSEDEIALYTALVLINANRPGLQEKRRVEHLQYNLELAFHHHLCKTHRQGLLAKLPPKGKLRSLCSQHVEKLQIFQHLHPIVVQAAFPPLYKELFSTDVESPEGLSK
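Stably transfected Drosophila Schneider cells are the test system, with ROR gamma fused to Gal4 and luciferase under UAS control; luminescence is read after 20 hr of 700 uM copper sulfate induction at ambient temperature.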
LDHA inh: qHTS assay for inhibitors of human lactate dehydrogenase; L-lactate dehydrogenase A chain (Homo sapiens), P00338; purified LDHA, NADH/diaphorase-resazurin fluorescence; stronger effect = lower value; activity change, % (values are at about 110 or 230 µM); 0.15% of 480,000 active; AID 1347041, 2019; in the data active means activity change below about -30%; inconclusive means mostly about -25% to -30%;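 further: plate controls were DMSO wells for no effect and wells without enzyme for full effect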
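Human LDH5 at 2 nM final in Tris HCl pH 7.4 with 0.06 mM NADH and 0.2 mM pyruvate, reacted 5 minutes at room temperature. Remaining NADH coupled via diaphorase/resazurin; resorufin fluorescence read at 0 and 20 minutes, normalized to enzyme-free and DMSO wells.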
TDP1 cell CPT: qHTS for Inhibitors of human tyrosyl-DNA phosphodiesterase 1 (TDP1): qHTS in cells in presence of CPT | AID 686979, 2013 | 12% of 420,000 active | chicken DT40 Tdp1-/-;hTDP1 cells + 20 nM CPT, ATP luminescence, 48 h | Potency, µM (doses to about 46.2 µM), without a hit: at the highest dose activity change, negative = growth inhibition, hits mostly inhibitors; further: potency means the concentration at half of the fitted maximal effect; nearly all actives have a fitted effect of over 55% in size
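Cell growth measured by CellTiter-Glo luminescence after a minimum 48 h, 37 C compound exposure with 20 nM CPT in Tdp1-knockout DT40 cells stably expressing hTDP1, seeded 400/well; qHTS titration format.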
DT40 TDP1 no CPT: qHTS for Inhibitors of human tyrosyl-DNA phosphodiesterase 1 (TDP1): qHTS in cells in absence of CPT | DT40 Tdp1-/- hTDP1 cells, no CPT, ATP luminescence, 48 h | 15% of 420,000 active | Potency, µM (doses to about 46.2 µM), for inactives: at the top dose activity change, negative = growth inhibition, actives largely listed as inhibitors; further: potency means the concentration at half of the fitted maximal effect; nearly all actives have a fitted effect of over 55% in size
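Cells were dispensed at 400 per well, compounds added by pin tool, plates incubated ≥48 hr at 37 °C, then CellTiter-Glo added for 30 min at room temperature before luminescence reading. Line: DT40 Tdp1-/- complemented with hTDP1; camptothecin omitted.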
VP16 counter: VP16 counterscreen qHTS for inhibitors of ROR gamma transcriptional activity; 3.5% of 310,000 active; AID 2546, 2010; Potency, µM (highest dose often 53.6 µM), for the others: top-dose activity, negative = inhibition, usual class: inhibitors; Drosophila S2 Gal4-VP16 UAS-luciferase, luminescence, 20 h;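 further: Gal4-VP16 expression switched on by copper sulfate through the metallothionein promoter; potency means the concentration at half of the fitted maximal effect; nearly all actives have a fitted effect of over 50% in size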
Starred values were filed as active, the others as inactive; ? = inconclusive; . = no result given. This is a sample that favours compounds with a hit; in the whole collection about 18% have one here. Unless noted, the call rests on the fitted dose curve; in most records, active means well fitted curve in the direction sought with a large enough effect; inconclusive means small, poorly fitted or top-dose-only effect, or another doubt; inactive means no such curve, though single readings can be large; an effect the other way counts as inactive or inconclusive. Unless noted, on the % scale 0 is the no-effect control and ±100 the full control effect.

SMILES	IL1B secr inh	RORgamma inh	LDHA inh	TDP1 cell CPT	DT40 TDP1 no CPT	VP16 counter
CCN1C(=O)CS/C1=N\S(=O)(=O)c1ccc(Cl)cc1	1.8	5.0%	-7.7	7.7%	-6.3%	-6.8%
COc1ccc(/C=C(\C#N)c2nc3ccc(C)cc3[nH]2)cc1Oc1ccc(C(F)(F)F)cc1[N+](=O)[O-]	51.4	23.1%	-3.4	?	16.4µM*	-7.2%
Cn1c2ccccc2c2cc(C(=O)NNC(=O)CCl)sc21	-132.6*	14.1µM*	1.7	3.66µM*	9.2µM*	-27.7%
CC(O)(c1cccnc1)c1nc(-c2cc(F)cc(F)c2)cs1 (stereo not drawn)	-9.1	.	0.2	?	?	.
Fc1ccc(N/N=C/c2ccc(Cl)c(Cl)c2)c(F)c1	.	.	-0.4	.	.	.
COc1ccc(-n2c(-c3ccccc3F)nc3c(cnn3-c3ccc(C)cc3)c2=O)cc1	.	.	-2.2	20.6µM*	13µM*	.
O=C(NC(=S)Nc1ccc(N2CCOCC2)c(Cl)c1)c1cccs1	-25.4	?	-1.4	?	?	14.1µM*
CCOc1ccccc1C(=O)N(Cc1ccccc1)Cc1cc2cc3c(cc2[nH]c1=O)OCCO3	3.7	.	-2.7	25.9µM*	23.1µM*	.
Cc1ccc(-c2noc(CNc3ccc(F)cc3C)n2)cc1	.	.	1.8	.	.	.
CCCCNC(=O)C1C(c2ccc(OC)cc2)=Nc2ccccc2N1C(=O)c1cccnc1 (stereo not drawn)	-21.0	.	-4.6	?	-29.8%	.
O=C(C1CC1)N1CCc2cc(S(=O)(=O)N3CCCc4ccccc43)ccc21	4.5	18.9%	-2.6	?	14.6µM*	-6.4%
Cc1oc(-c2nc(C#N)c(NCc3ccccc3)o2)cc1S(=O)(=O)N1CCOCC1	.	.	-4.7	.	.	.
CC(C)=NN/C(N)=N/C(=S)Nc1ccc(C)cc1	11.4	?	-5.6	?	?	3.4%
CC(=O)c1cn(CC(=O)NCCCCCC(=O)O)c2ccccc12	.	.	-9.5	.	.	.
CC1(C)CC(=O)C2=C(C1)OC1=C(C(=O)CC(C)(C)C1)C2c1ccccc1C(F)(F)F	.	.	-1.6	.	.	.
Cc1c(N)nc(C(CC(N)=O)NCC(N)C(N)=O)nc1C(=O)NC(C(=O)NC(C)C(O)C(C)C(=O)NC(C(=O)NCCc1nc(-c2nc(C(=O)NCCCN[C@@H](C)c3ccccc3)cs2)cs1)C(C)O)C(O[C@@H]1O[C@@H](CO)[C@@H](O)[C@H](O)[C@@H]1O[C@H]1O[C@H](CO)[C@@H](O)[C@H](OC(N)=O)[C@@H]1O)c1cnc[nH]1 (stereo partly drawn)	.	.	.	1.19µM*	1.68µM*	.
N#Cc1nc(-c2ccc(F)cc2)oc1NCCc1ccc(F)cc1	.	.	8.9	.	.	.
Cc1c(C)n(CCCN(C)C)c2ncn3nc(COc4cccc5ccccc45)nc3c12	.	.	-0.2	.	.	.
O=c1[nH]c(-c2ccccc2)ncc1OCc1ccccc1	-6.8	.	-5.0	13µM*	-21.6%	.
CCOC(=O)/C(=C\C=C1/Sc2cc(OCC)c(OCC)cc2N1CC)C(C)=O	-93.0*	39.9%	0.0	1.84µM*	2.31µM*	-7.1%
Cc1ncc(CO)c2c1OC(C)(C)OC2	-10.6	8.6%	-15.4	15.3%	0.3%	-3.0%
CCOc1ccc(OCc2nc3ccccc3[nH]2)cc1	.	.	-0.4	.	.	.
Cc1ccc(NC(=O)Cc2n[nH]c(=O)c3ccccc23)cc1S(=O)(=O)Nc1ccccc1Cl	.	.	0.3	.	.	.
Cc1cc(C)cc(NC(=S)N=Nc2c(O)n(C)c3ccc(S(=O)(=O)N4CCOCC4)cc23)c1	-4.1	?	18.9	1.16µM*	4.61µM*	-89.8%
Cc1ccc(S(=O)(=O)N2CCC(C(=O)Nc3ccc(Oc4ccccc4)cc3)CC2)cc1	.	.	-13.0	?	?	.
CCOc1ccccc1N1CCN(C(=O)c2ccc(S(=O)(=O)Nc3ccccc3)cc2)CC1	-7.6	.	-0.2	18.4µM*	?	.
CCCCC1=CC2=C(c3ccco3)C(=O)C(C)(OC(=O)c3ccc(OC)cc3)C(=O)C2=CN1Cc1ccc2c(c1)OCO2 (stereo not drawn)	?	12.0%	3.0	9.2µM*	13µM*	17.3%
COc1ccc(NC(=O)c2sc(-c3ccco3)nc2-c2ccccc2)cc1OC	.	.	-7.0	.	.	.

Source: PubChem BioAssay (National Center for Advancing Translational Sciences (NCATS))
